From PubChem BioAssay
Hits are enriched below; roughly 19% of the tested compounds scored in any of these assays.
TDP1 cell noCPT: qHTS for Inhibitors of human tyrosyl-DNA phosphodiesterase 1 (TDP1): qHTS in cells in absence of CPT; 15% of 420,000 active; Potency, µM (series often up to 46.2 µM), actives largely listed as inhibitors; DT40 Tdp1-/- hTDP1 cells, no CPT, ATP luminescence, 48 h; AID 686978, 2013; further: nearly all actives have a fitted effect of over 55% in size
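DT40 Tdp1-/-;hTDP1 cells, no CPT (DMSO vehicle only), 400 cells/well; compounds pin-transferred; ≥48 hr, 37 °C; CellTiter-Glo 30 min RT dark, luminescence read.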
ELG1 DNA repair: qHTS screen for small molecules that inhibit ELG1-dependent DNA repair in human embryonic kidney (HEK293T) cells expressing luciferase-tagged ELG1. AID 504467, 2011. 2.3% of 330,000 active. Potency, µM (titrated, usually from 46.1 µM), hits mostly inhibitors. HEK293T ELG1-luciferase reporter, luminescence, 16 h; DNA damage induced by 5-fluorouridine; further: nearly all actives have a fitted effect of over 55% in size
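5-Fluorouridine DNA damage + compound/DMSO, 2,000 cells/well, 16 h, 37 °C/5% CO2. ONE-Glo, 30 min RT, luminescence. Readout = decrease in reporter signal.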
IL-1B inflam inh: qHTS for Inhibitors of Inflammasome Signaling: IL-1-beta AlphaLISA Primary Screen. THP-1 LPS/ATP IL-1B secretion, AlphaLISA, 16 h; stronger effect = lower value. activity change, % at 57.5 µM. 4.7% of 360,000 active. AID 743279, 2014; in the data active means activity change below about -50%; inconclusive means mostly about -30% to -49%
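Secreted IL-1B measured by AlphaLISA bead assay after 16 h compound exposure of THP-1 cells; compounds (final up to 57.5 uM) added 1 h before LPS (250 ng/mL) and ATP (1.25 mM) stimulation; lower signal means less secretion.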
TDP1 cell CPT: qHTS for Inhibitors of human tyrosyl-DNA phosphodiesterase 1 (TDP1): qHTS in cells in presence of CPT | chicken DT40 Tdp1-/-;hTDP1 cells + 20 nM CPT, ATP luminescence, 48 h | Potency, µM (doses to about 46.2 µM), most hits filed as inhibitors | 12% of 420,000 active | AID 686979, 2013; further: nearly all actives have a fitted effect of over 55% in size
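Cell growth measured by CellTiter-Glo luminescence after a minimum 48 h, 37 C compound exposure with 20 nM CPT in Tdp1-knockout DT40 cells stably expressing hTDP1, seeded 400/well; qHTS titration format.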
TDP1 inh: qHTS Assay for Inhibitors of Tyrosyl-DNA Phosphodiesterase (TDP1); Tyrosyl-DNA phosphodiesterase 1 (Homo sapiens), Q9NUW8; recombinant TDP1, AlphaScreen DNA substrate cleavage; Potency, µM (titrated, usually from 130 µM), most hits filed as inhibitors; 0.28% of 350,000 active; AID 485290, 2010; further: nearly all actives have a fitted effect of over 40% in size
Target sequence (Q9NUW8 whole entry, looked up): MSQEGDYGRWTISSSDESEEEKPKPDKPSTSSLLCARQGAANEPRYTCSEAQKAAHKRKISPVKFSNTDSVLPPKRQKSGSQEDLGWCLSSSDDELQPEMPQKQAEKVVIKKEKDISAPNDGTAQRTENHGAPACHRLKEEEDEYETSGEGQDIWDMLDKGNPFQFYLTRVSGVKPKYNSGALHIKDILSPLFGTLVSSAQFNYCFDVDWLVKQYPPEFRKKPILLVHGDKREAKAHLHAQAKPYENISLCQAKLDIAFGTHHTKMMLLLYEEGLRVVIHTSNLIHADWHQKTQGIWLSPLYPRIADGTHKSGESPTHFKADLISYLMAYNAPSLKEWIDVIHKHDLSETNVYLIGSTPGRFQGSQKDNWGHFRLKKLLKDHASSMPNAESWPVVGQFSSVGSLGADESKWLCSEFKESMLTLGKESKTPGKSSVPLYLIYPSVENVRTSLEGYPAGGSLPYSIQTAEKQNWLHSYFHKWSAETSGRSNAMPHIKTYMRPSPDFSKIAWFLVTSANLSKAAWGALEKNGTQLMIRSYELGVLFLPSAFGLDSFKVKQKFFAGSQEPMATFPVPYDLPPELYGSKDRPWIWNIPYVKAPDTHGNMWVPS
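AlphaScreen read-out: signal falls as enzyme removes the 3' tyrosine-FITC from a 5'-biotinylated DNA oligo (15 nM, 5 min, RT). Enzyme was E. coli-made recombinant Tdp1 at 1 nM, exposed to compound for 15 min beforehand; beads 10 ug/ml, 10 min.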
Giardia kill: Small Molecules that selectively kill Giardia lamblia: qHTS. Giardia lamblia trophozoite viability. activity change, % at 7.66 µM, hits read low. 0.15% of 340,000 active; in the data active means activity change below about -80%; inconclusive means between about -30% and that limit;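 further: parasites exposed to compound for two days anaerobically before the ATP read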
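Killing of trophozoites was scored by loss of ATP luminescence after a 48 hrs anaerobic exposure to compounds at 37 deg C, using 100 cells per well.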
Hits are given with their value; n = inactive; u = inconclusive; x = no result shown; [ ] = dose if it differs, or a comment. Unless noted, the call rests on the fitted dose curve; in most records, active means well fitted curve in the direction sought with a large enough effect; inconclusive means small, poorly fitted or top-dose-only effect, or another doubt; inactive means no such curve, though single readings can be large; an effect the other way counts as inactive or inconclusive.

SMILES | TDP1 cell noCPT | ELG1 DNA repair | IL-1B inflam inh | TDP1 cell CPT | TDP1 inh | Giardia kill
O=C(Nc1ccc(Br)cc1)c1cc([N+](=O)[O-])cc([N+](=O)[O-])c1 | u | u | -101 | 4.6µM | x | u
O=C(Nc1ccc(OC(F)(F)F)cc1)c1cc(S(=O)(=O)N2CCCCC2)ccc1N1CCOCC1 | u | x | n | u | x | x
NCCCC[C@H](NC(=O)[C@@H]1CCCN1C(=O)[C@@H]1CSSC[C@H](N)C(=O)N[C@@H](Cc2ccccc2)C(=O)N[C@@H](Cc2ccccc2)C(=O)N[C@@H](CCC(N)=O)C(=O)N[C@@H](CC(N)=O)C(=O)N1)C(=O)NCC(N)=O | n | x | x | n | x | x
Fc1ccc(C(c2ccc(F)cc2)N2CCN(C/C=C\c3ccccc3)CC2)cc1 | 21.1µM | x | x | 23.7µM | n | x
CN(CC(=O)Nc1cccc(F)c1)C(=O)c1cccc(S(=O)(=O)N2CCN(c3ccccc3)CC2)c1 | u | u | u | u | n | n
Cc1ccc(/C=C2\SC(=O)N(CCNC(=O)C3CSC4(C)CCC(=O)N34)C2=O)cc1 (stereo unspecified) | 14.6µM | n | u | u | n | n
Cc1nn2cc(-c3cccc(Cl)c3)cnc2c1Br | 5.8µM | u | n | u | n | n
Cc1ccccc1C(=O)Nc1cccc(NC(=O)c2ccc(C(C)(C)C)cc2)c1 | 5.8µM | x | x | 8.2µM | n[12.3 µM] | x
CCN1C(=O)/C(=C\c2ccncc2)SC1=Nc1ccc(C)c(C)c1 | 16µM | u | -100 | u | n | n
c1ccc(C2=Nn3c(nnc3-c3cccs3)SC2)cc1 | u | n | x | n | x | n
CC1CC(C)C(=NNC(N)=O)C(C(O)CC2CCC(=O)NC2=O)C1 (stereo unspecified) | 2.3µM | x | n | 1.6µM | x | u
NC(N)=N/N=C/c1ccc(OCc2ccccc2)c(OCc2ccccc2)c1 | 18µM | u | -96 | u | n | n
CCOc1ccc(C(C)C)cc1S(=O)(=O)Nc1cccc(-c2ccc(N3CCOCC3)nn2)c1 | 15µM | x | x | u | n | x
COc1cccc(NC(=O)COC(=O)c2c(F)cccc2F)c1 | n | n | n | n | n | n
COc1ccc(-c2oc3c(c2C#CC(C)(C)O)C(OCCO)CC3)cc1 (stereo unspecified) | u | x | n | u | x | x
O=C(COC(=O)/C=C/c1ccc2c(c1)OCO2)NCc1ccc(F)cc1 | 21µM | x | n | 23µM | x | x
COC(=O)[C@@]12C[C@@H](CC(=O)N3CCCCC3)C(=O)N(CCc3ccc(OC)c(OC)c3)C1=CCC(C)(C)C2 | u | x | n | u | x | x
CCN(CCNC(=O)c1ccc(CSc2nc3ccncc3[nH]2)cc1)c1ccccc1 | n | u | n | n | n | n
Cc1ccc(Cn2c(=N)c(C(=O)NC3CCCC3)cc3c(=O)n4ccccc4nc32)cc1 | 6.51µM | n | n | 10.3µM | n | n
CCOC(=O)COc1ccc(S(=O)(=O)NCc2cccnc2)cc1 | n | n | n | n | n | n
COc1ccccc1NC(=O)c1c(C)cc(C)nc1SCC(=O)c1ccc(Cl)cc1 | n | x | x | n | n | x
COc1ccc(Nc2cc3n(c(=O)n2)CCc2cc(OC)c(OC)cc2-3)cc1 | u | u | n | n | x | n
CN1C(=O)C[C@@H](C(=O)N[C@@H](Cc2cnc[nH]2)C(=O)N2CCC[C@H]2C(N)=O)NC1=O | n | x | x | n | x | x
CCOc1ccc(NC(=O)C(=O)NCc2ccco2)cc1 | n | x | x | n | n[12.3 µM] | x
O=C(c1cccc(F)c1)N1CCC2(CCCN(Cc3nccs3)C2)CC1 | n | x | x | n | x | x
COc1ccc(-c2cc(C(F)(F)F)nc(SCCC(=O)NCc3ccccc3)n2)cc1 | 18.4µM | u | n | u | n | n
CCCC1(CC)C(=O)NC(=O)N=C1N (stereo unspecified) | n | x | n | n | x | n
COC(=O)c1[nH]c2ccc(Cl)cc2c1NC(=O)CN1CCc2cc(OC)c(OC)cc2C1 | 21µM | 9.2µM | n | u | n | n
COc1ccc(C(=O)c2[nH]c(N)c(C(=O)NCCc3c[nH]c4ccccc34)c2-c2ccc(Cl)cc2)cc1 | u | x | u | 18µM | x | x
Cc1ccc(NC(=O)Cc2coc3ccc(C(C)C)cc23)c(C)c1 | u | x | x | u | n | x
